According to PubChem BioAssay AID1578 (Sanford-Burnham Center for Chemical Genomics, 2009):
Among all 290,000 compounds or so, about 3,000 (1%) were called active. Many of the other results were omitted from the sample, so actives are more common in it than they were. A number with no mark means an inactive call. No stated cut-off is given here; in the data, active means inhibition mostly above about 36% (no sharp cut-off); inactive means mostly below about 34%.

Assay: NOD1 signaling inhibitors, primary screen, cell-based, luminescence, uHTS (AID 1578);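 further: HEK-293T reporter cells stimulated with the NOD1 agonist gamma-tri-DAP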
Conditions: NOD1-driven NF-kB luciferase reporter cells, at 4 µM, stronger effect = higher value

Compound	inhibition
CN(CCCNC(=O)Cn1c(=O)c2cccn2c2ccccc21)Cc1ccccc1	-17.1%
COCCNC(=O)/C(C#N)=C/c1nc(N(C)C)n(-c2ccc(F)cc2)c1Cl	-7.8%
Cc1ccc(C)c(SCC(=O)NNC(=O)c2ccccc2)c1	-14.3%
Cc1ccc(CNC(=O)C2CCN(S(=O)(=O)c3ccc(Br)s3)CC2)cc1	16%
COc1ccc(-n2nc(C(=O)NCC(=O)N3CCCC(C)C3)c3ccccc3c2=O)cc1Cl (stereo not given)	-22.7%
CCCc1ccc(-c2ccc(/C=C/C(=O)O)cc2)nc1	76.4% (active)
Cc1ccc(C(C#N)c2ccc3c(C(F)(F)F)cc(C(F)(F)F)nc3n2)cc1 (stereo not given)	30%
CN1C(=S)SC(/[N+]([O-])=C\c2ccc(Cl)cc2)C1(C)C (stereo not given)	84.4% (active)
CSC(=Nc1ccc(Cl)cc1)N[n+]1ccccc1	-6.8%
CCN(c1ccccc1)S(=O)(=O)c1cccc(C(=O)N2CCN(S(=O)(=O)c3ccccc3)CC2)c1	-20.1%
CC(C)(C)c1cc(CN2CCN(CCO)CC2)cc(C(C)(C)C)c1O	45.2%
O=C(c1nc2ccc(Cl)cn2c1CN1CCC[C@H]1CO)N1CCCCCCC1	-22%
O=C(CC1S/C(=N/N=C/c2cccnc2)NC1=O)Nc1ccccc1 (stereo not given)	-13.1%
COc1cccc(C(=O)Nc2ccc3c(c2)CCCN3C(=O)c2cccs2)c1OC	56.1% (active)
CCCCc1c(C)c(C#N)c2nc3ccccc3n2c1NCCN(C)C	-4.5%
COc1ccc(CNC(=O)c2ccc(CS(=O)(=O)Cc3ccccc3F)o2)cc1	6%
COc1cccc2cc(C(=O)C3=C(O)C(=O)N(CCN4CCOCC4)C3c3ccc(C(C)(C)C)cc3)oc12 (stereo not given)	-11.6%
CCCCNC(=S)N(C)/N=C/c1ccc(F)cc1	100% (active)
O=c1oc2ccccc2cc1-c1ccccc1	-31.9%
COc1cc(CNc2ccc(C(=O)O)cc2)cc(Br)c1OCC(=O)NC(C)(C)C	-27.4%
O=C(O)/C=C/C(=O)Nc1ccc(S(=O)(=O)Nc2nccs2)cc1	-6.1%
CC(C)(C(=O)N[C@H](CO)c1ccccc1)C(=O)N[C@H](CO)c1ccccc1	95% (active)
CCn1nc([N+](=O)[O-])c(C(C#N)c2nc3ccccc3n2C)c(Cl)c1=O (stereo not given)	32%
Cc1nc2nc[nH]n2c(=O)c1CC(=O)O	14.8%

Compound	inhibition
Brc1ccccc1-n1nnc(-c2nccs2)n1	-44.7%
COc1ccc(C(=O)/C=C/C(=O)N(CC(=O)NC2CCCCC2)CC2CCCO2)c(O)c1 (stereo not given)	68.4% (active)
CC1Cc2ccccc2N1CC(=O)Nc1ccc(S(=O)(=O)N(C)C)cc1 (stereo not given)	-7.7%
Cc1ccc2c(c1)cc(CN(Cc1cccnc1)C(=O)c1ccccc1)c1nnnn12	-33.2%
O=C(CCCOc1ccccc1)Nc1nncs1	2.6%
COc1cc(OC)c(OC)cc1/C=C1\CCC(C2CCCC2)C1=O (stereo not given)	-28.9%
CC(C)C(=O)OC/C(O)=C(\C#N)c1nc2ccccc2[nH]1	0.8%
N/C(=N\NC(=O)c1sccc1OCc1ccc(Cl)cc1Cl)c1ccccn1	-6%
COc1ccc(C(CCN(Cc2ccc(OC)c(OC)c2)C(=O)CCl)c2ccccc2)cc1 (stereo not given)	82.9% (active)
COc1ccc(CNC(=O)CN(Cc2ccc(F)cc2)C(=O)c2csnn2)cc1	-24.5%
O=C(O)CCC(=O)Nc1ccc(N=Nc2ccccc2)cc1	-26.1%
O/N=C/c1cccc[n+]1CCCCCC[n+]1ccccc1/C=N/O	27.1%
Cc1ccn2c(NCc3ccc4c(c3)OCO4)c(-c3ccc(O)cc3)nc2c1	3.7%
COc1ccc(S(=O)(=O)N(C)C)cc1NC(=O)[C@H](Cc1ccccc1)N1C(=O)c2ccccc2C1=O	2%
CCC(=O)NCCc1nc2cc(NC(=O)COc3ccccc3)ccc2n1C	-21.6%
CCC(=O)Nc1cccc2c1C(=O)N(C)C2=O	83.2% (active)
Oc1ccc(Cl)cc1C=Nc1ccc2c3c(cccc13)CC2	38.7%
COc1ccc(NC(=O)N2CCC(O)(c3cccnc3)CC2)c(OC)c1	15.9%
NC1=NC(=O)/C(=C/c2ccc(Br)cc2)S1	25%
O=C(/C=C\Nc1ccccc1Br)c1ccc2c(c1)OCO2	59.6% (active)
COc1ccc(N)cc1S(=O)(=O)Nc1ccccc1Cl	9.1%
COc1ccc(-c2oc(NC(=O)CCl)c(C#N)c2-c2ccc(OC)cc2)cc1	71.1% (active)
CCn1c(C)nc2cc(NC(=O)Nc3cccc(C(C)=O)c3)ccc21	27.9% (active)
Brc1ccc(OCc2cn3ccccc3n2)cc1	-41.6%

Compound	inhibition
C=CCn1c(SCc2cc(=O)n3cc(C)ccc3n2)nnc1-c1ccc(F)cc1	-11.1%
COc1ccc(-c2csc(/C(C#N)=C\c3cccc([N+](=O)[O-])c3)n2)cc1	-40.1%
O=C(OCc1ccc(Cl)cc1)c1cccnc1Cl	-33%
O=C(N/N=C/c1ccc(OC(=O)c2ccccc2Cl)cc1)c1ccccn1	-55.2%
Clc1ccc(-c2cnn3c(-c4ccncc4)ccnc23)cc1	52% (active)
S=c1[nH]cnc2scc(-c3ccccc3)c12	-0.1%
CCN(CC)S(=O)(=O)c1cc(NC(=O)Cn2cnc3ccccc3c2=O)ccc1C	-1.6%
NC(=O)C1(N2CCCCC2)CCN(C(=S)Nc2ccc(S(N)(=O)=O)cc2)CC1	-18.7%
Clc1ccc2nnnc(-c3ccccc3)c2c1	63.1% (active)
O=C(N/N=C/c1ccc(OCC(=O)N2CCOCC2)cc1)c1ccccc1Cl	-15.5%
CCCCC(=O)Nc1cccc(-c2cn3ccccc3n2)c1	-43.7%
CC(=O)c1ccc(OCc2cc(C(=O)NC3CCCCC3)no2)cc1	-46.8%
N#Cc1cc(NC(=O)c2ccc(F)cc2)c(=O)n2c1[nH]c1ccccc12	67.8% (active)
COc1ccc(Nc2ncc(C(=O)N3CCN(c4ccccc4OC)CC3)c3ccccc23)cc1	52.5%
COc1ccc(OC)c(-c2cc(C3CCN(c4cc(Cl)nc(N)n4)CC3)[nH]n2)c1	56.3% (active)
COCCNC(=O)Cn1c(=O)n(C)c2ccccc21	-14%
COC(=O)c1cccc(NC(=O)CCSc2ccc(Cl)cc2)c1C	-10.1%
Cc1ccc(C)c(NC(=O)CCN2CC(C)OC(C)C2)c1 (stereo not given)	-8.9%
ClCc1cc2ccccc2nc1Cl	-27%
O=C(COC(=O)Cc1ccc(-c2ccccc2)cc1)NCc1ccc(F)cc1	-4.2%
C=CCn1c(=O)c2c(nc3n2CCS3)n(C)c1=O	5.1%
COc1ccc(OC)c2sc(NC(=O)c3ccc(S(=O)(=O)N(C)C)cc3)nc12	-12.2%
O=C(N/N=C/c1ccncc1)c1cc2ccccc2cc1O	11.3%
COC(=O)N[C@H](CC(C)=O)c1cccc(C(F)(F)F)c1	-18.1%

Compound	inhibition
Cc1cc(C(F)F)n2nc(C(=O)Nc3cccc(C(F)(F)F)c3)nc2n1	-25.8%
CCOc1ccc(-n2c(-c3ccccc3)nnc2-c2ccccc2)cc1	8.2%
CC1=C(C)C(=O)C(N2CCOCC2)=CC1=O	-11.2%
CCc1ccc(NC(=O)CSc2nnc(-c3n[nH]c4ccccc34)n2-c2ccccc2)cc1	6%
COc1ccc(/C=C2\CCC/C(=C\c3ccc(OC)c(OC)c3OC)C2=O)c(OC)c1OC	-1%
Cc1scc(C(=O)Nn2cnnc2)c1-c1ccccc1	-12.5%
OCCN(CC#CCC(O)(c1ccccc1)C1CCCC1)CCO (stereo not given)	-2%
COc1ccc2c(c1OC)C(=O)N(c1cccc(C(F)(F)F)c1)C2	-67.5%
CCN1CCN(CC(=O)N2N=C(c3cccs3)CC2c2ccc(C)cc2)C(=O)C1=O (stereo not given)	-19.6%
CCNC(=S)Nc1ccc(N(c2ccccc2)C(C)C)cc1	-9.8%
O=C(c1cncc(Br)c1)N1CCc2ccccc2C1	80.2% (active)
CCOC(=O)c1ccccc1NC(=O)CSc1ccc(-c2ccccn2)nn1	-59.6%
COc1ccccc1-c1noc(CCCC(=O)N2CCOCC2)n1	-3.7%
Cn1c(=O)c2c(nc(N/N=C/c3ccc(OC(=O)c4ccco4)cc3)n2Cc2ccc(F)cc2)n(C)c1=O	33.2%
O=C(O)c1cccc(NC(=S)N/N=C/c2cccc(O)c2)c1	-6.8%
CC(NC(=O)/C(=C\c1ccco1)NC(=O)c1ccco1)C(=O)O (stereo not given)	-6.1%
CCC/C(O)=C1\C(=O)CCCC1=NCCc1c(C)[nH]c2ccc(C)cc12	-7.7%
O=C(NCCc1csc(-c2ccccc2)n1)c1ccccc1F	28.3% (active)
O=C(NCCc1ccc(Cl)cc1)c1ccc2nccnc2c1	-33.2%
Cc1ccc(C(=O)Nc2ncn[nH]2)cc1	-32.8%
Fc1ccc(NC(=S)Nc2cccnc2)c(F)c1F	-19.1%
Cc1oc(-c2ccc3c(c2)OCCO3)cc1C(=O)O	89.2% (active)
COc1ccc(CCNC2CC(=O)N(C3CCCCC3)C2=O)cc1OC (stereo not given)	-7.3%
